Compound activity from PubChem.
The list is not random: actives were taken first. Their share in the collection is about 10%.
Mm-Cpn inhibitor: inhibitors of Methanococcus maripaludis chaperonin TRiC (MmCpn); actives 0.031% (n = 330,000); purified Mm-Cpn ATPase, ADP Transcreener TR-FRET; AID 504842; Potency, µM (highest dose often 76.9 µM), actives largely listed as inhibitors; further: nearly all actives have a fitted effect of over 80% in size
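ATPase turnover read by TR-FRET ADP competition (Eu cryptate antibody/ADP-d2, 665/590 nm): 10uM ATP final, 25nM Mm-CPN final, 30 min 37degC after 10-min compound preincubation, pH 7.4 Tris/KCl/MgCl2/DTT buffer.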
VDR inh: inhibitors of human vitamin D receptor. Potency, µM, hits mostly inhibitors. P11473. actives 0.93% (n = 400,000). VDR-SRC2-3 peptide fluorescence polarization, 2 h
Target sequence (P11473 whole entry, looked up): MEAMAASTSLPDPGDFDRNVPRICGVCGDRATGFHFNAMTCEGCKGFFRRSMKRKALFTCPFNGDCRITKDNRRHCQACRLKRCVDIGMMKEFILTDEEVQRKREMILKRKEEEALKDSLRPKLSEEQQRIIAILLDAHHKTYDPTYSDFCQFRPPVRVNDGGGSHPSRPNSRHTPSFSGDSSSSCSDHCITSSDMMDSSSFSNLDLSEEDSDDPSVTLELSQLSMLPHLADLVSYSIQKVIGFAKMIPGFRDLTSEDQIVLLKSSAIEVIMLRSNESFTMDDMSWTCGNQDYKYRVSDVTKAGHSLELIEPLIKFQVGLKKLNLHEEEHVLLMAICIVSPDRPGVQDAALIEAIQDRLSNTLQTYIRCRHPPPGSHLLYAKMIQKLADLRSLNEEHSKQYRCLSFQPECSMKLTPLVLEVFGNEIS
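VDR–SRC2-3 interaction, FP format. Cmpds 23 nl via pintool, brief spin, 2 h ambient incubation.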
PLK1 PBD inh: inhibitors of human PLK1 polo-box domain binding; Plk1 PBD binding of FITC phosphopeptide, fluorescence polarization; Potency, µM, usual class: inhibitors; actives 2.8% (n = 360,000); AID 720504; further: series mostly up to about 57 µM; nearly all actives have a fitted effect of over 65% in size
CCT chaperon mod: modulators of cytosolic chaperonin (CCT/TRiC) activity; purified chaperonin ATPase assay, HTRF ADP detection, 30 min; activity change, % (test concentration not listed), hits read low; actives 0.3% (n = 360,000); AID 651819; in the data active means activity change below about -30%
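TRiC (40 or 20 nM final, by batch activity) in 30 mM Tris pH 7.4, 100 mM KCl, 5 mM MgCl2, 1 mM DTT was treated with compound at 76 uM single dose, then 10 uM ATP, 30 min at 37 °C. ADP was read by HTRF Transcreener.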
G9a block: blocks human histone lysine methyltransferase G9a. Potency, µM (top dose mostly 102 µM), most hits filed as inhibitors. actives 8.8% (n = 350,000). Q96KQ7. G9a H3K9 monomethylation, AlphaScreen, 2 h; further: nearly all actives have a fitted effect of over 75% in size
Target sequence (Q96KQ7 913-1193 limits assumed): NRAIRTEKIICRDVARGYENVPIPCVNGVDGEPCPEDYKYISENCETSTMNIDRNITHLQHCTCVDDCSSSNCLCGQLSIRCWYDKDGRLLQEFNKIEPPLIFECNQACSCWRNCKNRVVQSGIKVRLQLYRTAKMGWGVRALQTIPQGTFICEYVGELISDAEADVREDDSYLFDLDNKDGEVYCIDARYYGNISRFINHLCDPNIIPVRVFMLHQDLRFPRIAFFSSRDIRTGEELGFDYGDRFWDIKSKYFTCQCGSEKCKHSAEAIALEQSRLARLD
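Using a bead-based AlphaScreen, monomethylated H3K9 product from 2 h room-temperature reactions (G9a 20 nM, peptide 500 nM, SAM 20 uM) was detected with 0.5 ug/mL rabbit anti-H3K9me1 antibody.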
Sfp inh: inhibitors of Bacillus subtilis Sfp phosphopantetheinyl transferase | Q9F4F7 | Biochemical Sfp PPTase activity, qHTS | Potency, µM, most hits filed as inhibitors | actives 3.5% (n = 310,000) | AID 1490;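 further: the enzyme is Sfp with the accession as filed and its product quenches rhodamine fluorescence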
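Step 1, compound plus 15 nM Sfp-PPTase, 15 min, room temperature. Step 2, add rhodamine-CoA (5 uM) and BHQ-2-YbbR (12.5 uM). Step 3, read 525/598 nm fluorescence at 0 and 30 min.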
Numbers stand for hits; [ ] = another dose, or the depositor's remark. Unless noted, the call rests on the fitted dose curve; in most records, active means well fitted curve in the direction sought with a large enough effect; inconclusive means small, poorly fitted or top-dose-only effect, or another doubt; inactive means no such curve, though single readings can be large; an effect the other way counts as inactive or inconclusive.

How did CCOC(=O)CSc1nc2c(sc(=S)n2-c2ccccc2OC)c(=O)n1-c1ccccc1OC do in these assays?
Mm-Cpn inhibitor: inactive; VDR inh: inactive; PLK1 PBD inh: inactive; CCT chaperon mod: inactive; G9a block: inactive; Sfp inh: inactive

What do the screens show for `CCc1cc(C(=O)Nc2cc(S(=O)(=O)N(CC)CC)ccc2N2CCOCC2)sc1C`?
Mm-Cpn inhibitor: inactive; VDR inh: inactive; PLK1 PBD inh: inactive; CCT chaperon mod: inactive; G9a block: 40µM

What do the screens show for `COCCn1c(=O)c(-c2ccc(Cl)cc2)nc2cnc(Oc3ccccc3)nc21`?
VDR inh: inactive; G9a block: inactive[12.7 µM]; Sfp inh: inactive

Results for Cc1ccccc1NC(=S)Nc1ccccn1 ?
Mm-Cpn inhibitor: inactive; VDR inh: inactive; PLK1 PBD inh: inconclusive; CCT chaperon mod: inactive; G9a block: inconclusive; Sfp inh: 56.2µM

Results for COc1ccc(N/N=C/c2c(C(=O)O)ccc3ccccc23)cc1 ?
Mm-Cpn inhibitor: inactive; VDR inh: inactive; PLK1 PBD inh: inactive; CCT chaperon mod: inactive; G9a block: inactive[12.7 µM]; Sfp inh: inactive

How did CCn1c(=O)n(CC2CCC(C(=O)NC(C)C)CC2)c(=O)c2sccc21 (configuration not stated) do in these assays?
VDR inh: inactive; G9a block: inactive

What do the screens show for `COc1ccc(/C=C2\N=C(C)N(c3ccc4ccccc4c3)C2=O)cc1OC`?
Mm-Cpn inhibitor: inactive; VDR inh: inactive; PLK1 PBD inh: inactive; CCT chaperon mod: inactive; G9a block: inactive; Sfp inh: inactive

Results for CCN1CCN(Cc2c(O)ccc3c2O/C(=C\c2ccccc2)C3=O)CC1 ?
Mm-Cpn inhibitor: inactive; VDR inh: inactive; PLK1 PBD inh: inactive; CCT chaperon mod: inactive; G9a block: 79.4µM; Sfp inh: inactive

Results for CCCc1nc(SCC(=O)c2ccc(OC)cc2)c2ccccc2n1 ?
Mm-Cpn inhibitor: inactive; VDR inh: inactive; PLK1 PBD inh: inactive; CCT chaperon mod: inactive; G9a block: inconclusive; Sfp inh: 79µM

Results for CN1CCN(c2ccc(C(=O)c3ccc(Br)cc3)cc2[N+](=O)[O-])CC1 ?
Mm-Cpn inhibitor: inactive; VDR inh: inactive; PLK1 PBD inh: inactive; CCT chaperon mod: inactive; G9a block: 45µM; Sfp inh: inactive

Results for CC(C)(C)OC(=O)NCCCC1=CC2=CC(=O)C(C)(OC(=O)c3cnc4ccccc4n3)C(=O)C2=CO1 (configuration not stated) ?
VDR inh: inactive; Sfp inh: inactive

How did COc1cccc(NC(=O)c2ccc3c(c2)OCCO3)c1 do in these assays?
Mm-Cpn inhibitor: inactive; VDR inh: inactive; PLK1 PBD inh: inactive; CCT chaperon mod: inactive; G9a block: inactive; Sfp inh: inactive

How did COc1ccccc1CCc1nnc(CCC(=O)NCC2CCCO2)o1 (configuration not stated) do in these assays?
Mm-Cpn inhibitor: inactive; VDR inh: inactive; PLK1 PBD inh: inactive; CCT chaperon mod: inactive; G9a block: inactive; Sfp inh: inactive

How did N#CCCN(C(=O)COC(=O)CNC(=O)C12CC3CC(CC(C3)C1)C2)c1ccccc1 do in these assays?
Mm-Cpn inhibitor: inactive; VDR inh: inactive; PLK1 PBD inh: inactive; CCT chaperon mod: inactive; G9a block: inactive[0.501 µM]

Results for C=CCn1c(Cc2ccccc2)nnc1SCc1nc2ccccc2c(=O)[nH]1 ?
Mm-Cpn inhibitor: inactive; VDR inh: inactive; PLK1 PBD inh: inactive; CCT chaperon mod: inactive; G9a block: 50.1µM; Sfp inh: inactive

Results for CCc1nc(-c2cc(S(=O)(=O)N3CCN(c4ccccc4F)CC3)ccc2OC)no1 ?
VDR inh: inactive; G9a block: inactive

Results for CC(C)(CO)NC(=S)NCc1ccco1 ?
Mm-Cpn inhibitor: inactive; VDR inh: inactive; PLK1 PBD inh: inactive; CCT chaperon mod: inactive; G9a block: 40µM; Sfp inh: 16µM

Results for CCCS(=O)(=O)Nc1cc2c(cc1NCc1ccccc1)n(C)c(=O)n2C ?
VDR inh: inactive; G9a block: 16µM

What do the screens show for `COc1ccc(Cc2nnc(NCCO)[nH]c2=O)cc1OC`?
Mm-Cpn inhibitor: inactive; VDR inh: inconclusive; PLK1 PBD inh: 5.97µM; CCT chaperon mod: inactive; G9a block: inactive; Sfp inh: inactive

What do the screens show for `CCCCC#CC1C=CC(Oc2cc(OC)c(OC)c(OC)c2)C(CO)O1` (configuration not stated)?
Sfp inh: inactive

Results for CCOc1ccc(-c2nc(=S)[nH][nH]2)cc1 ?
Mm-Cpn inhibitor: inactive; VDR inh: inactive; PLK1 PBD inh: inactive; CCT chaperon mod: inactive; G9a block: 1.4µM; Sfp inh: inconclusive

Results for Cc1nnsc1S(=O)c1ccc(Cl)cc1 (configuration not stated) ?
Mm-Cpn inhibitor: inactive; VDR inh: inactive; PLK1 PBD inh: inactive; CCT chaperon mod: inactive; G9a block: inactive; Sfp inh: inactive

How did CSC1=N/C(=C\c2ccc(C)cc2)C(=O)S1 do in these assays?
Mm-Cpn inhibitor: inactive; VDR inh: inactive; PLK1 PBD inh: inactive; CCT chaperon mod: inactive; G9a block: inactive[12.7 µM]; Sfp inh: inactive

How did S=c1[nH]nc(NCCCN2CCOCC2)s1 do in these assays?
Mm-Cpn inhibitor: inactive; VDR inh: 89.1µM; PLK1 PBD inh: 11.9µM; CCT chaperon mod: inactive; G9a block: 1.26µM; Sfp inh: 35.5µM

What do the screens show for `Cc1ccccc1OCC(=O)NNC(=O)CSc1nc(N)cc(N)n1`?
Mm-Cpn inhibitor: inactive; VDR inh: inactive; PLK1 PBD inh: 21µM; CCT chaperon mod: inactive; G9a block: inactive; Sfp inh: inactive

Results for COc1cccc(/C=N/Nc2nc3ccccc3[nH]2)c1OC ?
Mm-Cpn inhibitor: inactive; VDR inh: inactive; PLK1 PBD inh: inactive; CCT chaperon mod: inactive; Sfp inh: inconclusive

What do the screens show for `CCc1ccc(NS(=O)(=O)c2cccc3nonc23)cc1`?
Mm-Cpn inhibitor: inactive; VDR inh: inactive; PLK1 PBD inh: inactive; CCT chaperon mod: inactive; G9a block: 45µM; Sfp inh: inactive

Results for O=c1[nH]c(CSc2nnc(COc3ccccc3)n2-c2ccccc2)nc2ccccc12 ?
Mm-Cpn inhibitor: inactive; VDR inh: inconclusive; PLK1 PBD inh: inconclusive; CCT chaperon mod: inactive; G9a block: 4.47µM; Sfp inh: inconclusive

How did CC1(C)CC(=O)C2=C(C1)OC1=C(C(=O)CC(C)(C)C1)C2c1ccc(O)c([N+](=O)[O-])c1 do in these assays?
Mm-Cpn inhibitor: inactive; VDR inh: inactive; PLK1 PBD inh: inactive; CCT chaperon mod: inactive; G9a block: inactive; Sfp inh: inactive

How did Cc1ccc(Cn2cc(CCC(=O)NC3CCCCC3)c3ccccc32)cc1 do in these assays?
VDR inh: inactive; G9a block: inactive

Results for COc1ccc(CNS(=O)(=O)c2ccc(F)cc2Br)cc1 ?
VDR inh: inactive; PLK1 PBD inh: inactive; CCT chaperon mod: inactive
